# PINK1 expr mod = modulators of PINK1 expression. 410,000 tested, 0.2% active. PINK1 immunofluorescence, high-content cytometry, 24 h. Potency, µM (highest dose often 76.6 µM), inactives show top-dose activation (PINK1 increase), usual class: activators; active = well fitted activation curve with a large enough effect; inconclusive = small, poorly fitted or top-dose-only effect; cell line not stated here; also: potency is read from the fitted curve at half-maximal effect; % of control where 0% means no effect; nearly all actives have a fitted effect of over 65% in size
#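 Stable cell line treated 24 h with compounds at 5 concentrations (CCCP controls), then fixed and immunostained for PINK1 plus nuclear and cell stains; PINK1 immunofluorescence quantified by laser-scanning microplate cytometry.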
# GLS inh = inhibitors of human glutaminase (GLS) | GLS enzymatic activity, qHTS titration | O94925 | Potency, µM (highest dose often 45.5 µM), inactives show at the highest dose activity change, negative = inhibition, actives largely listed as inhibitors | 410,000 tested, 0.21% active; also: potency is read from the fitted curve at half-maximal effect; % is scaled to controls: 0 for no effect and ±100 for the full control effect
# Target sequence (O94925 whole entry, looked up): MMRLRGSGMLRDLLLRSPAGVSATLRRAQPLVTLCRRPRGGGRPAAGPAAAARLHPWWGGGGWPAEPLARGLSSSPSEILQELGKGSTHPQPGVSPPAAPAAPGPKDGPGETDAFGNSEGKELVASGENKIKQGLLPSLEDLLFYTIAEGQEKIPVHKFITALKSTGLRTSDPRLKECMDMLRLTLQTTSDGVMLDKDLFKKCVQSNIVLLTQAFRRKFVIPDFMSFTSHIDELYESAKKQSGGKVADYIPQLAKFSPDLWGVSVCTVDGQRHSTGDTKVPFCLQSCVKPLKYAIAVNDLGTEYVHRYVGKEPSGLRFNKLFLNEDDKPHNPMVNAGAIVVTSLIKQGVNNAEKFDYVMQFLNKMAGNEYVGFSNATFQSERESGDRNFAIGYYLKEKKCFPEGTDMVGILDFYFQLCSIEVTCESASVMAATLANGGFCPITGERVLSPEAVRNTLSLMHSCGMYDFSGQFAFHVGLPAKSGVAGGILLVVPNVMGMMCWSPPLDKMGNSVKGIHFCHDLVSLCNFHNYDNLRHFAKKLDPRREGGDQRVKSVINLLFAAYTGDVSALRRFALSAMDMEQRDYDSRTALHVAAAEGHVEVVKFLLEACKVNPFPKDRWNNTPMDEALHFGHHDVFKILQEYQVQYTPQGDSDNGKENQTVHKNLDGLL
#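 hKGA; 45 mM KH2PO4 pH 8.2 + 0.02% Tween-20; cpd via pin tool; 1 mM Gln soln; GluOx/HRP/Amplex Red; RT 30 min; fluor. t0 & final.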
# Vif-A3F inh = blocks the Vif interaction with APOBEC3F; Potency, µM (series often up to 46.1 µM), without a hit: at the top dose activity, negative = active; HeLa A3F-eYFP + Vif (tagged APOBEC3F with the HIV-1 protein that degrades it), YFP fluorescence increase; 390,000 tested, 0.2% active; also: potency is read from the fitted curve at half-maximal effect; % of control where 0% means no effect; nearly all actives have a fitted effect of over 65% in size
#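 HeLa cells stably expressing A3F-eYFP plus Vif, plated and incubated overnight at 37 deg C, then exposed to compounds overnight at 37 deg C. Blocked degradation read as raised yellow fluorescence (Ex 488/Em 500-530).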
# Vif-A3G inh = blocks the Vif interaction with human APOBEC3G; Q9HC16; HeLa A3G-eYFP + Vif (tagged APOBEC3G with the HIV-1 protein that degrades it), YFP fluorescence, overnight; Potency, µM (top dose mostly 46.1 µM), for the others: top-dose activity, negative = active, hits mostly inhibitors; 410,000 tested, 0.076% active; also: potency is read from the fitted curve at half-maximal effect; % is scaled to controls: 0 for no effect and ±100 for the full control effect; nearly all actives have a fitted effect of over 60% in size
#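 Read-out is eYFP fluorescence (Ex 488/Em 500-530) from Vif-expressing HeLa A3G-eYFP cells; more signal means A3G escaped Vif-mediated degradation. Cells plated overnight, compound pinned in, incubated overnight at 37 deg C.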
# Epigenetic reg = derepresses silenced GFP reporter in murine cells; murine LDR cells, GFP reporter derepression, 30 h; Potency, µM (top dose mostly 53.9 µM), for inactives: top-dose GFP activation, most hits filed as activators; 280,000 tested, 0.2% active; also: potency is read from the fitted curve at half-maximal effect; % of control where 0% means no effect; nearly all actives have a fitted effect of over 60% in size
#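 GFP-positive cell count by laser-scanning cytometry (objects 20–120 um) after 30 h, 37 C compound exposure of murine LDR cells; reporter is CMV-GFP integrated at a silenced locus, inducible by HDAC or DNMT inhibitors.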
# C127i cell count = counter-screen for epigenetic modulators: effect in parental c127i cells | shares compounds with Epigenetic reg | mouse c127i parental cells, fluorescent cell count, 30 h | 60 tested, 20% active | Potency, µM, inactives show at the top dose fluorescent cell count, hits mostly activators
# HCC4017 viab = HCC4017 cytotoxicity of epigenetic modulator hits; 45 tested, 30% active; HCC4017 NSCLC viability, CellTiter-Glo ATP luminescence, 72 h; shares compounds with Epigenetic reg; AID 493071; Potency, µM (titrated, usually from 46.1 µM), inactives show at the top dose activity change, negative = cytotoxicity, most hits filed as cytotoxic
# H358 viab = H358 cytotoxicity of epigenetic modulator hits. shares compounds with Epigenetic reg. H358 NSCLC viability, ATP luminescence, 72 h. Potency, µM (top dose mostly 46.1 µM), for inactives: at the highest dose activity change, negative = viability loss, most hits filed as cytotoxic. 45 tested, 30% active. AID 493074
# GLS hit conf = confirmation of human glutaminase inhibitors. shares compounds with GLS inh. biochemical glutaminase enzyme inhibition assay. Potency, µM (series often up to 46.1 µM), for the others: at the highest dose activity change, negative = inhibition, usual class: inhibitors. 35 tested, under 10 active. AID 624261; calls by dose curve
# HRP GOx counter = coupled enzyme interference in glutaminase inhibitor counterscreen; activity change, negative = inhibition, % at 46.1 µM; AID 624262; HRP/glutamate oxidase coupled Amplex Red fluorescence counterscreen; 35 tested, under 10 active; shares compounds with GLS inh
# GLS HEK tox = HEK-293 cytotoxicity, glutaminase hit confirmation; HEK-293 viability, CellTiter-Glo luminescence, 24 h; activity change, negative = cytotoxicity, % at 46.1 µM; 35 tested, under 10 active; shares compounds with GLS inh
# Starred values were filed as active, the others as inactive; u = inconclusive; x = no result given; [ ] = another dose, or the depositor's remark. Shown are actives, neighbours in structure and some others; about 0.7% of the full set was active somewhere. Unless noted, calls follow the shape of the dose curve; as a rule, active = well fitted curve in the direction sought with a large enough effect; inconclusive = small, poorly fitted or top-dose-only effect, or another doubt; inactive = no such curve, though single readings can be large; an effect the other way counts as inactive or inconclusive.
SMILES,PINK1 expr mod,GLS inh,Vif-A3F inh,Vif-A3G inh,Epigenetic reg,GLS hit conf,HRP GOx counter,GLS HEK tox,others
O=C(C1CC12CCN(Cc1cccc3cccnc13)CC2)N1CCN(Cc2cccs2)CC1 (stereo not drawn),1.3%,x,x,x,x,x,x,x,
Cc1cc(C)n(C(=O)c2c([N+](=O)[O-])c(C)nn2C)n1,5.5%[38.3 µM],-10.5%,1.7%,4.4%,1.0%,x,x,x,
COc1ccc(S(=O)(=O)Nc2c(O)ccc3ccccc23)cc1OC,-0.5%,u,9.8%,-1.4%,x,-6.7%,u,-9.8,
COC(=O)C1CCN(c2nc(CN(C)C3CCOC3)nc3cc(OC)c(OC)cc23)CC1 (stereo not drawn),2.4%,x,x,x,x,x,x,x,
CC(C)C(=O)N1CCN(c2ccc(NC(=O)c3ccc([N+](=O)[O-])o3)cc2Cl)CC1,1.7%,0.0%,0.9%,u,u,x,x,x,C127i cell count=u
O=C(Nc1ccccc1O)c1cccc(S(=O)(=O)Nc2ccccc2O)c1,-1.0%,10µM*,6.4%,-3.4%,x,u,u,0.8,
Cc1ccc(S(=O)(=O)Nc2nc3n(n2)C(c2ccc(Cl)cc2)C=C(c2ccccc2)N3)cc1 (stereo not drawn),0.8%,-23.1%,u,-28.0%,-5.3%,x,x,x,
CO/N=C(/C(=O)N[C@@H]1C(=O)N2C(C(=O)O)=C(C[n+]3ccc(N)n3CCO)CS[C@H]12)c1csc(N)n1,x,9.1%,x,x,x,x,x,x,
O=C(CSc1nc2ccc([N+](=O)[O-])cc2[nH]1)NC1CCCCC1,u,3.2%,1.6%,3.0%,-1.1%,x,x,x,
Oc1c(C=Nc2cccnc2)sc2ccccc12,-1.0%,18.3%,6.7%,-1.3%,0.0%,x,x,x,
CCN(CC)c1ccc(N)cc1S(=O)(=O)Nc1ccc(OC)cc1,1.0%,u,-0.5%,0.4%,2.8%,-2.0%,u,8.0,
COc1ccc(-n2c(CNC(=O)c3cccc(OC)c3OC)nnc2SC)cc1,2.5%,x,x,x,x,x,x,x,
Cc1ccc(S(=O)(=O)Nc2ccccc2/C=N/c2nc3ccccc3n2C)cc1,29.4%,u,-0.8%,-5.5%,3.6%,u,6.7,-6.5,
CCCC(=O)N1CCN(c2ccc(NC(=O)c3ccc([N+](=O)[O-])o3)cc2Cl)CC1,0.4%,3.6%,-0.5%,u,u,x,x,x,C127i cell count=4.0%;HCC4017 viab=1.77µM*;H358 viab=2.5µM*
COCC(=O)Nc1cc(C(=O)N2CCC(c3ccccc3)CC2)cc2nc(-c3ccccc3)n(C)c12,5.2%,x,x,x,x,x,x,x,
N#Cc1cccc(NC(=O)c2ccccc2C(=O)O)c1,-0.9%[38.3 µM],12.6%,-5.4%,1.9%,0.3%,x,x,x,
CCCOc1cc(N(CC)CC)ccc1/C=C(/C#N)c1nc2ccc(C)cc2[nH]1,15.9%,5.8%,3.16µM*,u,2.4%,x,x,x,C127i cell count=2.51µM*
CCN(CC)c1ccc(NC(=O)COc2ccccc2C#N)cc1S(=O)(=O)Nc1ccccc1OC,7.6%,u,-4.5%,-0.7%,-0.9%,-0.9%,-3.1,-9.7,
COc1ccc(OC)c(S(=O)(=O)Nc2ccccc2O)c1,-2.6%,10µM*,4.3%,-3.3%,x,u,u,-2.4,
O=C1c2ccccc2-c2nnc(-c3ccc(O)cc3)cc21,0.2%,-7.7%,1.6%,2.4%,-2.0%,x,x,x,
CCN(CC)c1ccc(N)cc1S(=O)(=O)Nc1ccccc1OC,0.2%,7.08µM*,-1.3%,-5.9%,8.1%,-4.6%,u,3.2,
COC(=O)c1ccccc1-c1cc(C)cc2c1OC(CNC(=O)c1cnc(C)cn1)C2 (stereo not drawn),0.8%,x,x,x,x,x,x,x,
CCS(=O)(=O)c1ccc(O)c(NC(=O)/C=C/c2ccccc2)c1,2.1%,1.0%,-23.0%,-6.1%,-1.0%,x,x,x,
COc1ccccc1NC(=O)c1cc(S(=O)(=O)NCc2ccccc2)ccc1F,7.2%,u,-19.7%,-28.8%,-0.2%,5.6%,-1.3,2.9,
NS(=O)(=O)c1ccc(CNS(=O)(=O)c2cc(C(=O)O)ccc2Cl)cc1,-0.5%,11.2µM*,2.3%,0.8%,1.1%,5.8µM*,-1.1,-11.6,
SMILES,PINK1 expr mod,GLS inh,Vif-A3F inh,Vif-A3G inh,Epigenetic reg,GLS hit conf,HRP GOx counter,GLS HEK tox,others
CC(=O)NCC(=O)NCC1Cc2cc(C)cc(-c3ccccn3)c2O1 (stereo not drawn),0.7%,x,x,x,x,x,x,x,
C=C[C@@H]1CN2CC[C@@H]1C[C@@H]2[C@@H](O)c1ccnc2ccc(OC)cc12,x,x,x,x,-2.7%,x,x,x,
CSc1nsc(/C=C/Nc2cccc(Cl)c2)c1C#N,5.3%,18.3%,u,u,7.08µM*,x,x,x,C127i cell count=10µM*;HCC4017 viab=-18.7%;H358 viab=-14.3%
CSc1ccc(C2NC(=O)c3c(sc4c3CCN(C)C4)N2)cc1 (stereo not drawn),1.6%,u,u,u,10.8%,x,x,x,
O=[N+]([O-])c1ccc(Nc2ccccc2)c2nonc12,20.7%,3.7%,u,u,x,x,x,x,
CCOC(=O)CSc1ccc2ccccc2n1,3.7%,-2.1%,-15.3%,0.6%,-3.9%,x,x,x,
COc1ccc(S(=O)(=O)Nc2cccc3ccc(O)cc23)cc1,3.2%,11.2µM*,-15.3%,-31.0%,x,-2.5%,u,u,
O=C(CCN1Cc2ccccc2OC(c2ccccc2F)C1)N1CCC(N2CCCC(O)C2)CC1 (stereo not drawn),6.5%,x,x,x,x,x,x,x,
CCN(CC)CCCNC(=O)CSc1c2c(nc3cc(Cl)ccc13)CCCC2,4.6%,-6.5%,-3.5%,-13.0%,u,x,x,x,C127i cell count=5.0%;HCC4017 viab=u;H358 viab=28.1µM*
Cc1ccc(NS(=O)(=O)c2cc(C(=O)O)ccc2Cl)cc1,1.8%,11.2µM*,2.8%,-16.7%,9.1%,u,-2.9,-5.1,
O=C(O)CCCCCN1C(=O)/C(=C\c2ccc(-c3ccc(Cl)cc3)o2)SC1=S,2.5%,u,u,-5.7%,3.55µM*,x,x,x,C127i cell count=7.94µM*
Oc1ccc(Br)cc1C=Nc1ccc2c3c(cccc13)CC2,5.7%,64.1%,-10.1%,u,3.55µM*,x,x,x,C127i cell count=2.0%;HCC4017 viab=-11.2%;H358 viab=u

# Screening results (PubChem BioAssay)
